The values that follow are results of earlier work, collected in PubChem BioAssay AID977611.

Hit rate of the full screen: of about 3,900 compounds, about 3,900 (100%) were called active. Cut-off not given; nearly all actives show Kd up to about 4200 µM. So high a share suggests a set chosen from earlier hits. The list shows a part of the results. Starred links: 1 amine or outer side, 2 acyl side, 3 side chain; linkers in the order of their positions; H or OH if unused. Positions of bridges follow the written chain, without caps; N, C: chain ends. Non-standard residues stand in square brackets, D forms with d. Square brackets hold non-standard residues; d marks the D form. Residues, ends and D or L forms follow the SMILES beside them. Peptide text beside a SMILES is read from it. Thr(P(OH)3+) = C[C@@H](O[P+](O)(O)O)[C@H](N)C(=O)O; X1 = C[C@](CCCCCC=[*:3])(N[*:1])C(=O)[*:2]; X2 = C[C@@](CCCCC=[*:3])(N[*:1])C(=O)[*:2]; Orn(CH(NH2)2) = NC(N)NCCC[C@H](N)C(=O)O; R8 = C=CCCCCCC[C@@](C)(N)C(=O)O; S5 = C=CCCC[C@](C)(N)C(=O)O; Abu = CC[C@H](N)C(=O)O

The nature of the data set: PubChem AID 977611. The settings on record: PDB protein-ligand complexes, literature Kd.

Usually Kd stands for a measure of binding affinity in units of concentration. In the case of `CC(C)C[C@H](NC(=O)[C@@H]1CCCN1C(=O)[C@@H]1CCCN1C(=O)[C@H](CC(C)C)NC(=O)[C@@H]1CCCN1C(=O)[C@H](CCCNC(N)N)NC(=O)[C@@H](N)CCCCN)C(=O)N1CCC[C@H]1C(=O)N[C@@H](CO)C(=O)O` (H-K[Orn(CH(NH2)2)]PLPPLPS-OH), for the setting “protein: phosphatidylinositol 3-kinase (PI3K) SH3 domain, PDB entry 3i5r”, the Kd was 40 µM (active).

H-LAPPKPPLPE-OH: the Kd (protein: The second SH3 domain from CAP/Ponsin, SH3b, PDB entry 4ln2) was 248 µM (active).

Consider H-APPPRPPPPE-OH, for which, for the setting “protein: The first SH3 domain from CAP/Ponsin, SH3a, PDB entry 4lnp”, the equilibrium dissociation constant (Kd) is 214 µM (active).

`CC(C)CCCCCCC(=O)N[C@H]1[C@H](Oc2c3cc4cc2Oc2ccc(cc2Cl)C[C@H]2NC(=O)[C@H](N)c5ccc(O)c(c5)Oc5cc(O)cc(c5)[C@H](NC2=O)C(=O)N[C@H]4C(=O)N[C@H]2C(=O)N[C@H](C(=O)N[C@H](C(=O)O)c4cc(O)cc(O)c4-c4cc2ccc4O)[C@H](O)c2ccc(cc2)O3)O[C@H](CO)[C@@H](O)[C@@H]1O`: the dissociation constant Kd (protein: Maltose-binding periplasmic protein, C-terminal fused by Cys-Lys-D-Ala-D-Ala, PDB entry 3vfj) is 0.091 µM (active).

On to H-GSYGHLSIGT-OH, for which, where the note is “protein: Sufu, PDB entry 4kmd”, the Kd was 3.86 µM (active).

In the case of H-SYGHLSIG-OH, the Kd (protein: MALTOSE-BINDING PERIPLASMIC PROTEIN, SUPPRESSOR OF FUSED HOMOLOG (W61D, L62S, G63F, P453A, K457A mutation), PDB entry 4blb) was 4.47 µM (active).

On to `OS(O)(O)CCNC1CCCCC1`, for which the Kd (protein: Interleukin-13 receptor subunit alpha-1, PDB entry 4hwb) was 0.00057 µM (active).

Take `C[C@H](N)C(=O)N[C@@H](CCCNC(N)N)C(=O)N[C@H](C(=O)N[C@@H](CCCC[N+](C)(C)C)C(=O)N[C@@H](CCC(N)=O)C(=O)N[C@H](C(=O)N[C@@H](C)C(=O)N[C@@H](CCCNC(N)N)C(=O)N[C@@H](CCCCN)C(=O)N[C@@H](CO)C(=O)N[C@H](C(=O)NCC(=O)NCC(=O)N[C@@H](CCCCN)C(=O)N[C@@H](C)C(=O)O)[C@@H](C)O)[C@@H](C)O)[C@@H](C)O`: under “protein: bromodomain PHD finger transcription factor, PDB entry 2fuu”, the equilibrium dissociation constant (Kd) was 2.7 µM (active).

Turning to `CC(=O)NCCCC[C@H](NC(=O)[C@H](CCCNC(N)N)NC(=O)[C@H](C)NC(=O)[C@@H](NC(=O)[C@H](CCC(N)=O)NC(=O)[C@H](CCCCN)NC(=O)[C@@H](NC(=O)[C@H](CCCNC(N)N)NC(=O)[C@H](C)N)[C@@H](C)O)[C@@H](C)O)C(=O)N[C@@H](CO)C(=O)N[C@H](C(=O)NCC(=O)NCC(=O)N[C@@H](CCCCN)C(=O)N[C@@H](C)C(=O)O)[C@@H](C)O`, the Kd (protein: Histone acetyltransferase PCAF, PDB entry 2rnw) is 1050 µM (active).

With `O=C(O)c1ccc2cc[nH]c2c1`, under “protein: Protease (Q7K, L33I, L63I, C67A, C95A mutation), PDB entry 4ej8”, the Kd is 4.1 µM (active).

For H-AHGMLKLYYGLS-OH, the equilibrium dissociation constant (Kd) (protein: Syntaxin-6, PDB entry 4j2c) is 5.6 µM (active).

Turning to `CSCC[C@H](NC(=O)[C@H](C)N)C(=O)N[C@@H](CCCCN)C(=O)N[C@@H](CCCNC(N)N)C(=O)N[C@@H](Cc1cnc[nH]1)C(=O)NCC(=O)N[C@@H](CC(C)C)C(=O)N[C@@H](CC(=O)O)C(=O)N[C@@H](CC(N)=O)C(=O)N[C@@H](Cc1ccc(O)cc1)C(=O)N[C@@H](CCCNC(N)N)C(=O)NCC(=O)N[C@@H](Cc1ccc(O)cc1)C(=O)N[C@@H](CO)C(=O)O` (H-AMK[Orn(CH(NH2)2)]HGLDNY[Orn(CH(NH2)2)]GYS-OH), under “protein: I-Ag7, PDB entry 1f3j”, the Kd was 6 µM (active).

As to `CC[C@H](N)C(=O)N[C@H](C(=O)N[C@@H](Cc1ccccc1)C(=O)N[C@]1(C)CCCCC/C=C/CCCC[C@@](C)(C(=O)N[C@@H](CCC(N)=O)C(=O)N[C@@H](CC(N)=O)C(=O)O)NC(=O)[C@H](CC(C)C)NC(=O)[C@H](CC(C)C)NC(=O)[C@H](CCCNC(N)N)NC(=O)[C@H](Cc2c[nH]c3ccccc23)NC(=O)[C@H](CC(C)C)NC(=O)[C@H](CC(N)=O)NC1=O)[C@@H](C)O` (H-[Abu]TF[X1]NLW[Orn(CH(NH2)2)]LL[X2]QN-OH; staple (E) 4-11), the Kd (protein: E3 ubiquitin-protein ligase Mdm2, PDB entry 3v3b) was 0.055 µM (active).

As to `CC(=O)N[C@H](C(=O)N[C@@H](CO)C(=O)N[C@@H](Cc1ccccc1)C(=O)N[C@]1(C)CCCCCC/C=C/CCC[C@@](C)(C(N)=O)NC(=O)[C@H](CC(C)C)NC(=O)[C@H](CC(C)C)NC(=O)[C@H](Cc2ccc(O)cc2)NC(=O)[C@H](Cc2c[nH]c3ccccc23)NC(=O)[C@H](Cc2ccc(O)cc2)NC(=O)[C@H](CCC(=O)O)NC1=O)[C@@H](C)O` (Ac-TSF[R8]EYWYLL[S5]-NH2; staple (E) 4-11), the Kd (protein: E3 UBIQUITIN-PROTEIN LIGASE MDM2-M62A, PDB entry 4umn) is 0.0631 µM (active).

As to `CC(C)C[C@H](NC(=O)[C@]1(C)CCC/C=C\CCC[C@](C)(NC(=O)[C@H](CCCNC(N)N)NC(=O)[C@H](CO)NC(=O)[C@H](Cc2ccc(O)cc2)NC(=O)[C@H](CCCNC(N)N)NC(=O)[C@H](CCCCN)NC(=O)[C@@H](N)CCCCN)C(=O)N[C@@H](CCC(N)=O)C(=O)N[C@@H](CC(C)C)C(=O)N[C@@H](CC(C)C)C(=O)N1)C(N)=O`, the Kd (protein: EUKARYOTIC TRANSLATION INITIATION FACTOR 4E, PDB entry 4bea) is 0.005 µM (active).

Take `COc1cc(-c2ccc3ncc(-c4cccc([C@@H](O)NCCN(C)C)c4)n3n2)ccc1O`: where the note is “protein: Death-associated protein kinase 1 DAPK1, PDB entry 4txc”, the Kd was 0.24 µM (active).

Consider `CC(C)C[C@H](NC(=O)[C@@H]1CCCN1C(=O)[C@@H]1CCCN1C(=O)[C@@H](NC(=O)[C@@H]1CCCN1C(=O)[C@H](CC(C)C)NC(=O)[C@@H](N)CC(C)C)[C@@H](C)O)C(=O)N[C@@H](CO)C(=O)N1CCC[C@H]1C(=O)N[C@@H](CO)C(=O)N[C@@H](CCCNC(N)N)C(=O)N[C@@H](CCCNC(N)N)C(=O)N[C@@H](CO)C(=O)NCC(=O)O` (H-LLPTPPLSPS[Orn(CH(NH2)2)][Orn(CH(NH2)2)]SG-OH), for which the Kd (protein: Bin1C SH3 domain, PDB entry 1mv0) is 93.3 µM (active).

As for `CC(C)[C@H](NC(=O)[C@H](C)NC(=O)[C@@H](NC(=O)[C@@H](N)CCCCN)C(C)C)C(=O)N[C@H](C(=O)N[C@@H](CCCNC(N)N)C(=O)N[C@H](C(=O)N1CCC[C@H]1C(=O)N1CCC[C@H]1C(=O)N[C@@H](CCCCN)C(=O)O)[C@@H](C)O[P+](O)(O)O)C(C)C` (H-KVAVV[Orn(CH(NH2)2)][Thr(P(OH)3+)]PPK-OH), the dissociation constant (Kd) (protein: anti-ptau heavy chain and anti-ptau light chain, PDB entry 4glr) was 0.00035 µM (active).

`CC(C)[C@H](NC(=O)[C@H](CCCCN)NC(=O)[C@H](CCCNC(N)N)NC(=O)[C@H](CCCCN)NC(=O)[C@H](CCCCN)NC(=O)[C@H](CCCCN)NC(=O)[C@@H]1CCCN1C(=O)[C@@H]1CCCN1C(=O)[C@H](CO)NC(=O)CN)C(=O)NCC(=O)O` (H-GSPPKKK[Orn(CH(NH2)2)]KVG-OH): the Kd (protein: IMPORTIN SUBUNIT ALPHA-1A, PDB entry 4b8o) is 0.004 µM (active).

For `CC(C)C[C@H](NC(=O)CNC(=O)[C@H](CO)NC(=O)[C@@H]1CCCN1C(=O)[C@@H](N)CC(C)C)C(=O)N[C@@H](CC(C)C)C(=O)N[C@H](C(=O)N1CCC[C@H]1C(=O)N1CCC[C@H]1C(=O)N[C@@H](CCC(N)=O)C(=O)N[C@@H](CO[P+](O)(O)O)C(=O)NCC(=O)O)[C@H](C)O[P+](O)(O)O`, where the note is “protein: Skp1-Fbw7, PDB entry 2ovq”, the Kd is 0.07 µM (active).
